Screens deposited in PubChem BioAssay by several laboratories.
Beta cell apopt = beta cell apoptosis inhibition; 0.8% of 300,000 active; INS-1E cytokine-induced death, ATP luminescence, 48 h; percent of positive-control rescue, neutral wells zero; AID 435005; protection from apoptosis, % (no concentration beside the values);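 active means Every replicate reaches about 75%, or at least half do and their mean reaches it too, limit read from the data; inconclusive means At least half of replicates reach the limit but their mean does not; inactive means Under half of replicates reach the limit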;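 further: 0% = cytokine-treated negative control wells and 100% = positive control rescue; higher means more ATP so stronger rescue from cytokine killing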
MPTP inh = blocks calcium-induced mitochondrial swelling. isolated mouse mitochondria, Ca2+ swelling absorbance, 30 min. inhibition, % at 10 µM. 1.4% of 360,000 active;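 active means inhibition of 50% or more, scaled per plate between neutral and stimulator controls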;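 further: 0% = DMSO wells given calcium and 100% = 1 mM EGTA wells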
SKKanGAS inh = blocks kanamycin growth of S. pyogenes SKKanGAS strain; BacTiter-Glo, 6 h; inhibition, % at 7.5 µM; 1.3% of 300,000 active;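 active means mean replicate score, as percent of positive control median, at least 50; inconclusive means mean below 50 but one replicate at or above 50; inactive means mean and every replicate below 50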;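 further: strain carries kanamycin resistance gene driven by streptokinase promoter and grows in 40 µg/ml kanamycin; loss of luminescence reflects streptokinase promoter inhibition or plain growth inhibition; 0% = median of DMSO wells and 100% = positive control at its reference dose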
Mdm2 MdmX PPI = inhibitors of human Mdm2/MdmX interaction; O15151+Q00987; inhibition, % at 8 µM; AID 485346; 3% of 330,000 active; SaOS-2 split-luciferase Mdm2/MdmX complementation, luminescence;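 active means inhibition of at least 50% at 8 µM in the primary screen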
Target sequence (O15151 whole entry, looked up): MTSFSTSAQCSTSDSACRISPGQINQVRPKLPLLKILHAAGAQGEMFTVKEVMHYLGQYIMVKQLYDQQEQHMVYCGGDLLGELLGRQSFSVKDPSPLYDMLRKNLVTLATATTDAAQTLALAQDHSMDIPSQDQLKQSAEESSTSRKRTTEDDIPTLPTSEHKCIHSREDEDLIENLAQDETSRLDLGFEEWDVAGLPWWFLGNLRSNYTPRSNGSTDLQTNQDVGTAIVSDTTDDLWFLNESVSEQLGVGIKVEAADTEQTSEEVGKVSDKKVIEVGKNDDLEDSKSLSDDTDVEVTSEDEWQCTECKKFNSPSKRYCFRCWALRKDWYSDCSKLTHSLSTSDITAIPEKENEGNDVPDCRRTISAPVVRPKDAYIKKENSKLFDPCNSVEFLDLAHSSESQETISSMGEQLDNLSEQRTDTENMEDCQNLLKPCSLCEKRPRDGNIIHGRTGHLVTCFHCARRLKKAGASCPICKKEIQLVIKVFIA
Target sequence (Q00987 whole entry, looked up): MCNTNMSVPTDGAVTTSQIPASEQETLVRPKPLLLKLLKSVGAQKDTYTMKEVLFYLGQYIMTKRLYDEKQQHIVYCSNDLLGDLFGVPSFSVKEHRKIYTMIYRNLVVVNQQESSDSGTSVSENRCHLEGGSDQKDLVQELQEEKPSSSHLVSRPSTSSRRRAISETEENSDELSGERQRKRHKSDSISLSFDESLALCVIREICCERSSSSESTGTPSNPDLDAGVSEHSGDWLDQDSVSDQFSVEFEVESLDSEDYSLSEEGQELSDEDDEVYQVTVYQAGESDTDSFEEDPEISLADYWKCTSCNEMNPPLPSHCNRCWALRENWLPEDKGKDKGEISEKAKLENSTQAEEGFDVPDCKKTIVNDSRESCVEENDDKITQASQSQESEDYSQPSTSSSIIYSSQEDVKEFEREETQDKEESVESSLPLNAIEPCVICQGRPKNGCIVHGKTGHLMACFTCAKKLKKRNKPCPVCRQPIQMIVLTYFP
Calb FLC = C. albicans growth modulation with fluconazole | C. albicans CaCi-2 (fluconazole-resistant clinical isolate) + fluconazole, Alamar Blue growth, 48 h | AID 1979 | growth inhibition, % (test concentration not listed) | 0.57% of 300,000 active;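 active means growth inhibition above about 58% in most replicates, limit read from the data, passing the limit was not always enough; inconclusive means exactly half the replicates above a set limit; inactive means most replicates below a set limit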;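 further: all wells also contain fluconazole at 8 µg/ml as a sub-toxic cotreatment; 0% = median of DMSO wells and 100% = median of geldanamycin control wells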
CSC inhib = cancer stem cell inhibition; cancer stem cell-like cells viability, luminescence; inhibition, % at 7.5 µM; AID 2717; 1.1% of 300,000 active; in the data active means inhibition above about 75%; inconclusive means no clear call, values can overlap the other calls; tested in HMLE shEcad cells
Mdm2 MdmX conf = human Mdm2/MdmX binding inhibition, confirmed. shares compounds with Mdm2 MdmX PPI. luminescent assay. inhibition, % at 8 µM. 55% of 10,000 active; in the data active means inhibition above about 40%
FLuc counter = inhibits full-length luciferase, flagging false Mdm2/MdmX hits; shares compounds with Mdm2 MdmX PPI; SaOS-2 full-length luciferase counterscreen, luminescence; inhibition, % at 8 µM; 77% of 6,200 active; AID 504607;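 active means mean inhibition at 8 µM reaching about 37%, which flags the compound as non-specific, limit read from the data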;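 further: p53-null SaOS-2 cells with luciferase driven by a doxycycline-inducible promoter; compound on cells about two nights before reading with doxycycline added after day one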
An asterisk follows results filed as active; ? = inconclusive; · = no result given. Shown are actives, neighbours in structure and some others; about 5.4% of the full set was active somewhere.

SMILES | Beta cell apopt | MPTP inh | SKKanGAS inh | Mdm2 MdmX PPI | Calb FLC | CSC inhib | Mdm2 MdmX conf | others
N/C(=N\OC(=O)c1ccc(Br)cc1)c1ccccc1 | 8.1 | 0.3 | 5.7 | -115.4 | 3.7 | 1.1 | ·
COC(=O)c1sc2cc([N+](=O)[O-])cc(SCC(C)C)c2c1N | 7.0 | -0.5 | 3.4 | 20.2 | -3.7 | 13.4 | ·
Nc1cccc2nc3ccccc3cc12 | · | -2.9 | 4.0 | 58.0* | · | · | 78.5* | FLuc counter=32.2
COc1cc(/C=C(\C#N)c2ccccn2)ccc1OCC(=O)Nc1cccc(C(F)(F)F)c1 | -4.7 | -5.5 | 0.3 | 61.4* | -27.9 | 37.0 | 51.6* | FLuc counter=57.4*
CC(=O)c1ccccc1-c1csc2ncnc(Sc3nnnn3C)c12 | -34.7 | -0.6 | · | 32.2 | · | 24.4 | ·
COc1ccc(-c2cc(-c3ccccc3)c(C#N)c(S(C)=O)n2)cc1 (configuration not stated) | -6.0 | 0.3 | -7.0 | 81.0* | 10.6 | 24.4 | 20.9
CCN1C(=O)c2cccc3c(NS(=O)(=O)c4ccc(NC(C)=O)cc4)ccc1c23 | -3.1 | 8.6 | 1.6 | 43.6 | 31.4 | -14.2 | ·
Cc1ccc2c(c1)C1CN(C)CCC1N2Sc1ccccc1[N+](=O)[O-] (configuration not stated) | -5.2 | 0.6 | -7.0 | 61.1* | 96.9* | 10.3 | 40.2* | FLuc counter=62.0*
C=CC[N+]1(CC=C)CCOCC1 | -3.1 | 2.6 | 4.2 | -2.9 | -13.4 | 3.9 | ·
COc1cccc(/C=N/NC(=O)C(=O)N2CCCC2)c1OC | -4.1 | -1.1 | -5.2 | 11.5 | -4.4 | -4.0 | ·
CC1Cc2ccccc2N1S(=O)(=O)c1cccc(C(=O)N2CCN(c3ncccn3)CC2)c1 (configuration not stated) | 0.9 | 5.0 | -1.2 | 90.3* | 18.7 | 50.6 | 89.3* | FLuc counter=55.1*
NCCCNc1nc(N)c([N+](=O)[O-])c(NC2CCCCC2)n1 | -19.6 | -0.2 | -1.5 | 72.8* | 15.0 | 15.5 | 69.5* | FLuc counter=56.2*
COc1cccc(/C=N/NC(=O)c2[nH]nc3c2CCc2ccccc2-3)c1 | 38.6 | 16.3 | 17.9 | 56.0* | -6.5 | 37.1 | 60.6* | FLuc counter=43.9*
Cc1cc(C(=O)COC(=O)C2COc3ccccc3O2)c(C)n1CC1CCCO1 (configuration not stated) | 0.0 | -1.4 | -8.7 | -16.9 | 10.8 | 5.7 | ·
O=C1N(c2ccccc2C(F)(F)F)OC1(Cc1ccccc1)c1ccccc1 (configuration not stated) | -10.1 | 1.6 | · | 91.6* | · | 56.5 | 66.8* | FLuc counter=52.0*
CCN(CC)c1ccc(/C=N/NC(=O)c2nnn(-c3nonc3N)c2C(C)C)c(O)c1 | 91.4* | -0.9 | 58.6* | 71.5* | ? | 10.2 | 88.3* | FLuc counter=16.3
COc1ccc(OC(C)C(=O)Nc2cccc([N+](=O)[O-])c2)cc1 (configuration not stated) | -4.3 | -0.1 | -2.4 | -6.6 | -7.0 | 3.1 | ·
Cn1c(SCC(=O)NCc2ccc(F)cc2)nc2c([nH]c3ccccc32)c1=O | -1.3 | · | -4.7 | 75.3* | -2.3 | 5.9 | -8.3
COc1ccc(NC(=O)Cc2c(SC)c3ccccc3n2Cc2ccccc2)cc1 | 22.6 | 3.5 | 1.6 | 68.8* | -2.9 | -0.9 | 40.0 | FLuc counter=89.8*
C[C@]12c3[nH]c4cc(-c5ccco5)ccc4c3CCN1C(=O)[C@@H](CC(=O)NCC13CC4CC(CC(C4)C1)C3)C[C@@H]2C(=O)N1CCCCC1 | · | -1.6 | · | 77.6* | · | · | 12.1
COc1ccc(N2C(N)=NC(N)=NC23CCCC3)cc1 | 11.0 | -2.8 | -3.3 | 11.7 | -3.3 | 2.5 | ·
COc1ccc(C(=O)C2CCCN(C(=O)c3ccnn3C)C2)c(C)c1 (configuration not stated) | -17.4 | 0.6 | -1.1 | -17.9 | 18.9 | -18.9 | ·
CC1(C)c2ssc(=S)c2-c2ccccc2N1C(=O)CSC1=NCCS1 | -7.1 | -1.2 | 0.2 | 51.9* | 10.7 | 3.1 | 27.4
Cc1ccccc1OCC(O)CNC1CCC(NCC(O)COc2ccccc2C)CC1 (configuration not stated) | 112.7* | 3.6 | 2.3 | 100.3* | 10.0 | 108.8* | 100.2* | FLuc counter=51.8*
COc1ccc(NC(=O)/C(C#N)=C\C=C\c2ccco2)cc1 | -1.2 | -0.4 | -3.6 | 50.6* | -10.7 | ? | 53.4* | FLuc counter=58.1*
SMILES | Beta cell apopt | MPTP inh | SKKanGAS inh | Mdm2 MdmX PPI | Calb FLC | CSC inhib | Mdm2 MdmX conf | others
COc1ncnc2sc(-c3ccccc3)cc12 | 4.8 | -0.1 | 4.8 | -25.4 | -5.8 | 5.0 | ·
O=C(COc1ccc(S(=O)(=O)N2CCOCC2)cc1Cl)NCC1CCCO1 (configuration not stated) | -0.1 | -0.3 | 3.2 | 6.9 | 7.3 | -7.5 | ·
CCc1nnc(NC(=O)CSc2nnc(COc3ccccc3)n2-c2ccc(C)cc2)s1 | -7.7 | 2.6 | 3.3 | 2.5 | 21.0 | -0.5 | ·
Cc1ccc(S(=O)(=O)N2CC(C)C(=O)CC2C)cc1 (configuration not stated) | -0.6 | -1.5 | 0.2 | 15.3 | 3.4 | 2.7 | ·
Cc1csc(NC(=O)COc2ccc3c(C)cc(=O)oc3c2)n1 | -5.0 | -1.1 | -2.9 | 66.8* | 16.6 | -4.4 | 9.7
COc1cc(OC)cc(C(=O)Nc2nc(CC(=O)NCc3ccc(F)cc3)cs2)c1 | 11.8 | -1.5 | 12.3 | 69.9* | 0.9 | 45.9 | 64.6* | FLuc counter=58.5*
Cc1ccc(C)c(OCCC(=O)Nc2cccc(S(=O)(=O)NC3=NCCCCC3)c2)c1 | -3.9 | -1.2 | · | -20.4 | · | -16.7 | ·
O=C(COc1ccc(Br)cc1)OCc1nnc(-c2ccccc2)o1 | -7.7 | -0.4 | 5.5 | -15.7 | -2.3 | -1.2 | ·
O=C(CCl)N(CCc1ccccc1)CCc1ccccc1 | 3.3 | -0.9 | 18.8 | 90.6* | -12.3 | · | 8.3
Cc1occc1C(=O)N1CCN(C(c2ccccc2)c2ccccc2)CC1 | -3.0 | 0.8 | -0.9 | 22.3 | ? | 0.9 | ·
CN1CCN(c2cc(-c3cc(O)c4ncccc4c3)ccn2)CC1 | 2.8 | -0.8 | · | 60.1* | · | 21.7 | 45.5* | FLuc counter=19.6
COc1ccc([C@H]2CC(=O)C[C@@H](CCn3cc(-c4cccnc4)nn3)O2)cc1 | · | 1.9 | · | · | · | · | ·
Cc1ccc(NC(=O)CSC2=C(C#N)C(c3ccco3)C3=C(CCCC3=O)N2)cc1 (configuration not stated) | -12.1 | 1.1 | 0.6 | -7.5 | -3.3 | 24.1 | ·
Cc1onc(-c2ccccc2)c1C(=O)NC(=S)NNC(=O)c1ccc(O)cc1O | 90.7* | -2.8 | 80.1* | 58.8* | -3.0 | 34.4 | 43.0* | FLuc counter=71.0*
CCOc1ccc(C2C=C(c3ccccc3)Nc3nnnn32)cc1 (configuration not stated) | 0.5 | 4.2 | 18.3 | -226.6 | 15.9 | -6.3 | ·
O=C(O)c1ccc(N2Cc3ccccc3C2)cc1O | 6.2 | 0.6 | 7.1 | 25.2 | 0.6 | -6.9 | ·
